Among the data in the supplement of paper PMC10849652 are log2 fold change values, retold here.

Targets with a hit are over-represented here; the source holds about 7,900 in all. About 0.6% of all pairs of compound and target were hits. Unmarked numbers belong to inactive results.

Chain of UniProt Q9H4A4 (Q9H4A4 whole entry, looked up): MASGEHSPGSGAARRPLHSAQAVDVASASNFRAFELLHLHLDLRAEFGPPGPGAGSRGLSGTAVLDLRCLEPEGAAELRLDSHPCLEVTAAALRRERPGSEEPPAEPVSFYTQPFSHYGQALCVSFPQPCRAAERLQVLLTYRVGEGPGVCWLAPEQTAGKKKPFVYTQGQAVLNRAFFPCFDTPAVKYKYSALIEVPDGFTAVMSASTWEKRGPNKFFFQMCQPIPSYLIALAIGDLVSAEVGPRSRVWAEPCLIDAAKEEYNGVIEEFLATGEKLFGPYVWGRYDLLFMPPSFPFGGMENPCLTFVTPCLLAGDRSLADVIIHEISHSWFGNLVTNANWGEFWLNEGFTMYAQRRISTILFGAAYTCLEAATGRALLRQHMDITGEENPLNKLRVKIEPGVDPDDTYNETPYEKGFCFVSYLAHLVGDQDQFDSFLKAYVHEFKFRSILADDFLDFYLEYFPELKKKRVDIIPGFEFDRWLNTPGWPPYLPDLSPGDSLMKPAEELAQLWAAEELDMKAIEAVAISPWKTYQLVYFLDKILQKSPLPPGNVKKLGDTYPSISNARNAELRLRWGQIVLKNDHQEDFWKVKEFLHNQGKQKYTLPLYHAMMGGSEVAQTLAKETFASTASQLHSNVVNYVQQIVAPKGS
Chain of UniProt O15127 (O15127 whole entry, looked up): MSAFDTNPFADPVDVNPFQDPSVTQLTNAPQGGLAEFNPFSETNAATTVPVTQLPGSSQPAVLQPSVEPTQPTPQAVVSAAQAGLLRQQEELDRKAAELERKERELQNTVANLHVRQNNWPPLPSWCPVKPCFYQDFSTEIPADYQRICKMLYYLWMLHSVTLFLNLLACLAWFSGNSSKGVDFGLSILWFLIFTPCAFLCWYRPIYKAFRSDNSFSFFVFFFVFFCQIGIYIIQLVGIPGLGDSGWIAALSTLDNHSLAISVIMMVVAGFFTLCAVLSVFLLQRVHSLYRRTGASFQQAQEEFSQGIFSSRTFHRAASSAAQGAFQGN
Chain of UniProt Q7Z6E9 (Q7Z6E9 whole entry, looked up): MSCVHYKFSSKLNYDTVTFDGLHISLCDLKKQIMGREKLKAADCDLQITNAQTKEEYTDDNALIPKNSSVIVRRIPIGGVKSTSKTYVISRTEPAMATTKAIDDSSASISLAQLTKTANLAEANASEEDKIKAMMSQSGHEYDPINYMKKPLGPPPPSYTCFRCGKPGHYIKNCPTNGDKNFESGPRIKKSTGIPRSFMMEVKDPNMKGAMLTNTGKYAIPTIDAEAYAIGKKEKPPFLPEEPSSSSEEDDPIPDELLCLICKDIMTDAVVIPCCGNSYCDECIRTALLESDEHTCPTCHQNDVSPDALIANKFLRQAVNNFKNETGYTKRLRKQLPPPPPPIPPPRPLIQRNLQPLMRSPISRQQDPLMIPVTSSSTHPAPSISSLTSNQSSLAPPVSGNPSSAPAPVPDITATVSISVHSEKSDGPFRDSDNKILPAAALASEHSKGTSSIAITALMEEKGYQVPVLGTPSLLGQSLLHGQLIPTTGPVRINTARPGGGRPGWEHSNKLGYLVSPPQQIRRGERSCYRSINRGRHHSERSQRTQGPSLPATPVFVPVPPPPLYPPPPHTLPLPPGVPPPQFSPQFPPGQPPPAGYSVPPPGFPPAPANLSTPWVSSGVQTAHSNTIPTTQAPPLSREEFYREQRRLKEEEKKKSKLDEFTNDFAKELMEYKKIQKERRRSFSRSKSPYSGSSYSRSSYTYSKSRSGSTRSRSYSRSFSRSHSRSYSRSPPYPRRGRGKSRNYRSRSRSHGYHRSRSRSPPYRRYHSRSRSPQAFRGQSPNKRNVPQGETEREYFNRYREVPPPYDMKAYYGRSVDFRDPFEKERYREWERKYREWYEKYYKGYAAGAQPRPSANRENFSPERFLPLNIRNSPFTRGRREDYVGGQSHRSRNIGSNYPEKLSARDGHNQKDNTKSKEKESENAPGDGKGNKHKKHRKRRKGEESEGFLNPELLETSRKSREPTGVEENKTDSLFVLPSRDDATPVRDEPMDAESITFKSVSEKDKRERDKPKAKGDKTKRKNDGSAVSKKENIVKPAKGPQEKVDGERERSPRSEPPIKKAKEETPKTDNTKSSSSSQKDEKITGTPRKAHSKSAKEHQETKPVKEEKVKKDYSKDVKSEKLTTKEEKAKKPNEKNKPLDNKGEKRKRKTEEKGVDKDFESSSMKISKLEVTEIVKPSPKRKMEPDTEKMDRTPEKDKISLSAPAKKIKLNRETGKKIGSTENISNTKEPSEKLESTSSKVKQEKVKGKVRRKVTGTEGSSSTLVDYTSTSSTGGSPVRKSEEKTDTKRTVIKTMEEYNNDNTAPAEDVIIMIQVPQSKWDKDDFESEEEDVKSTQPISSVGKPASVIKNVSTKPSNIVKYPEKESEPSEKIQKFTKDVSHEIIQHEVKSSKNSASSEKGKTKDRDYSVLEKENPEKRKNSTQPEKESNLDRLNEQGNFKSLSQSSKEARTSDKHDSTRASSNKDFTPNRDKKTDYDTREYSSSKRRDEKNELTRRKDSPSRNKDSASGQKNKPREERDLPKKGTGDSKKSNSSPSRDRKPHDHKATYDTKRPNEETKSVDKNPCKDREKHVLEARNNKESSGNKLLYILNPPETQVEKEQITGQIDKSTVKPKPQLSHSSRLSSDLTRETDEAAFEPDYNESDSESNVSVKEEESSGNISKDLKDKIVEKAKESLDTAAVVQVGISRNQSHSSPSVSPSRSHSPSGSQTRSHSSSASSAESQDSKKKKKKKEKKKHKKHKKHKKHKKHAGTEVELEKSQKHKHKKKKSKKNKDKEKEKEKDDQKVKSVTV
Chain of UniProt Q8IZQ5 (Q8IZQ5 whole entry, looked up): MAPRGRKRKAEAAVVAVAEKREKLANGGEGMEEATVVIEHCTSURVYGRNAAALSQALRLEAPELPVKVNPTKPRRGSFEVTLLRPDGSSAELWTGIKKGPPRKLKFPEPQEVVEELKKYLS
Chain of UniProt P51812 (P51812 whole entry, looked up): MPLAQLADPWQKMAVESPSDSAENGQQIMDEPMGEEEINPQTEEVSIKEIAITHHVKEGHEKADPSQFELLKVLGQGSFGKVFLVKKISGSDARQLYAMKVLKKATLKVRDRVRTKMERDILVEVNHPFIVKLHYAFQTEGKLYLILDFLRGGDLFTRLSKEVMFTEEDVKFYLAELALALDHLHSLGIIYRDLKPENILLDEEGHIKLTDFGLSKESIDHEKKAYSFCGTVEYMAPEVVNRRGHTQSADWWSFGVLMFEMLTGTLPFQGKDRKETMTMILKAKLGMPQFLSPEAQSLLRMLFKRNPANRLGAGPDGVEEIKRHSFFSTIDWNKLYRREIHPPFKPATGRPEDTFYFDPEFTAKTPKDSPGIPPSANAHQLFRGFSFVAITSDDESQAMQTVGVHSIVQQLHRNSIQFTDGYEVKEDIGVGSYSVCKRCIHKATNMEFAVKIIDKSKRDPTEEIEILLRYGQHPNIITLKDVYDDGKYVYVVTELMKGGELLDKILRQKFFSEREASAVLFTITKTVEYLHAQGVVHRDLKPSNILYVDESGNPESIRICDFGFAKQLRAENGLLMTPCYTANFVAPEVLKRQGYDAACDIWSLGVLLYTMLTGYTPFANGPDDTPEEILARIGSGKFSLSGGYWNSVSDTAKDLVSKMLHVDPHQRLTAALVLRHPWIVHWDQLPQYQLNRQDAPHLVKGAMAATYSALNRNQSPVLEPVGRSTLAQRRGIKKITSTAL
Chain of UniProt P61586 (P61586 whole entry, looked up): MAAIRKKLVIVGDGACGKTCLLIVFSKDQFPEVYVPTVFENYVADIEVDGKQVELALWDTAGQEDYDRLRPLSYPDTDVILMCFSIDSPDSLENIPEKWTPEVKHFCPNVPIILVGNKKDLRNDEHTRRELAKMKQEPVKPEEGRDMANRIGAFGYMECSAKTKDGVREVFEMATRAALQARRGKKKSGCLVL
Chain of UniProt P41440 (P41440 whole entry, looked up): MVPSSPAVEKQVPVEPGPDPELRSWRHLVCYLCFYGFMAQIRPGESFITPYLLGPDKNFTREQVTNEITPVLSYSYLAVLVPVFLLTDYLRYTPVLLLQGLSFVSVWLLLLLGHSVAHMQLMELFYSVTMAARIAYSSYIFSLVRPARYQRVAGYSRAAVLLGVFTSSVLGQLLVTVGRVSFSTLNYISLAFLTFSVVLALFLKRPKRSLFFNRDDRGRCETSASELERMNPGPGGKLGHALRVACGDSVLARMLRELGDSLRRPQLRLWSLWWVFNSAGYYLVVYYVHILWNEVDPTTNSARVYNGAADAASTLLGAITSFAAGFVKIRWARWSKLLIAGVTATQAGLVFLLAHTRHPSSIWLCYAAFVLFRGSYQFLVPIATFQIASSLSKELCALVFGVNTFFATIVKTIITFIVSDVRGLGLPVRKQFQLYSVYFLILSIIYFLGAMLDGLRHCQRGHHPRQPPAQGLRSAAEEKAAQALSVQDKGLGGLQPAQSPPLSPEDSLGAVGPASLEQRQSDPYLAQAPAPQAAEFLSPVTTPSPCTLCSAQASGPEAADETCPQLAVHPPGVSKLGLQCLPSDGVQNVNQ
Chain of UniProt Q06609 (Q06609 whole entry, looked up): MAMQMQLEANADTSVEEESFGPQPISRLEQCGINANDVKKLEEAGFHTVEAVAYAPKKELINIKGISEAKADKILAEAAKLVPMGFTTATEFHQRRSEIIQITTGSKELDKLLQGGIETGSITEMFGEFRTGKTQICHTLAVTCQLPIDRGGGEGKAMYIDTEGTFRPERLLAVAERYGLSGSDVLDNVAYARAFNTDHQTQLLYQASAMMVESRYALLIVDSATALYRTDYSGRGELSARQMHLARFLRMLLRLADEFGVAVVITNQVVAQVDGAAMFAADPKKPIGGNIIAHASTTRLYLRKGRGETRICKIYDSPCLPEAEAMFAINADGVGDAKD
Chain of UniProt Q96EU6 (Q96EU6 whole entry, looked up): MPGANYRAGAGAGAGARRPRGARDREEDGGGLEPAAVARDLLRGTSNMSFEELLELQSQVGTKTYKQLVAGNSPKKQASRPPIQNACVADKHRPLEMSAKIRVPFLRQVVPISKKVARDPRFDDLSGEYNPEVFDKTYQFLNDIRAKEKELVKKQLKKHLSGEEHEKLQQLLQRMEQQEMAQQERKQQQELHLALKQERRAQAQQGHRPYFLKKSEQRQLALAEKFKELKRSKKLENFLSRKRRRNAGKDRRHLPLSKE

Compound in the first assay: CCn1cc(-c2ccnc3[nH]c(-c4cccc(CN(C)C)c4)cc23)c(-c2ccc(NC(=O)N(C)C)cc2)n1
In words: log2 fold change, soluble protein after heating vs DMSO (PISA); higher = thermal stabilisation; K562 cells, 10 uM, 30 min; active = over 0.2 and 3.5 SD of the protein, either way, in both replicates (recomputed). Put shortly:
(§1)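 Soluble protein was defined as the supernatant after 21,000xg for 90 min. It came from K562 cells at 2×10^6 cells/mL given 10 μM compound for 30 min, heated in aliquots for 3 min across 48°C-58°C, pooled, and extracted in PBS with 0.5% NP-40 at 4°C, and was quantified by TMTpro 16plex LC-MS/MS with equalised channel sums. Thermal stability against control samples, from duplicates, is reported as log2 fold change.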
On to RARS2 (UniProt Q5T160), for which the log2 fold change was -0.046.
For the target RRP36 (UniProt Q96EU6), the log2 fold change was 0.201.
Regarding RCOR1 (UniProt Q9UKL0), the log2 fold change is -0.033.
As for RBM48 isoform 2 (UniProt Q5RL73), the log2 fold change is 0.078.
Take RPS18 (UniProt P62269): the log2 fold change is 0.057.
Turning to RPA3 (UniProt P35244), the log2 fold change was -0.044.
As for RPS6KA3 (UniProt P51812), the log2 fold change was -0.049.
Consider RHOXF2 (UniProt Q9BQY4), for which the log2 fold change is 0.086.
SCAMP2 (UniProt O15127): the log2 fold change was 0.043.
As to SAMD4B (UniProt Q5PRF9), the log2 fold change is 0.023.
Still for that read-out and setting: in the case of RAD50, A0A494C0Y7 it was 0.033; in that of RNF167 (UniProt Q9H6Y7), 0.057.
Take SLC19A1 (UniProt P41440): the log2 fold change was -0.047.
Same read-out and setting: in the case of SH2D1B (UniProt O14796) it was -0.068; in that of RHOA (UniProt P61586), 0.071; in that of RNPEP (UniProt Q9H4A4), -0.09.
In the case of RAB3IL1 (UniProt E9PK89), the log2 fold change is -0.555 (active).
As to RDH10 (UniProt Q8IZV5), the log2 fold change is 0.021.
Turning to RAF1 isoform 2 (UniProt P04049), the log2 fold change was -0.241.
Consider RBBP6 (UniProt Q7Z6E9), for which the log2 fold change was -0.003.
As for ROCK1 (UniProt Q13464), the log2 fold change is -0.05.
Same read-out and setting: in the case of RUFY1 (UniProt Q96T51) it was 0.06; in that of RAD51 (UniProt Q06609), -0.011.
For SCO2 (UniProt O43819), the log2 fold change is -0.051.
For the target SELENOH (UniProt Q8IZQ5), the log2 fold change was -0.051.
RPS25 (UniProt P62851): the log2 fold change is 0.134.
On to RTF2 (UniProt Q9BY42), for which the log2 fold change was 0.012.
Consider RAB5IF isoform 5 (UniProt Q9BUV8), for which the log2 fold change is -0.056.
Regarding SIK3 (UniProt H0Y4E8), the log2 fold change is -0.065.
Take RUFY3 isoform 3 (UniProt Q7L099): the log2 fold change is 0.079.
With RCOR3 isoform 3 (UniProt Q9P2K3), the log2 fold change is -0.294.

Compound in the next assay: CN(C)CC(=O)Nc1ccc2[nH]c(=O)c3ccccc3c2c1
Described as above. An outline of the steps: as §1
For the target RARS2 (UniProt Q5T160), the log2 fold change is 0.026.
On to RRP36 (UniProt Q96EU6), for which the log2 fold change is -0.114.
Consider RCOR1 (UniProt Q9UKL0), for which the log2 fold change was 0.006.
On the same count and under the same terms, in the case of RPS18 (UniProt P62269) it was -0.036.
Still for that read-out and setting: for RPA3 (UniProt P35244) the value was 0.163.
The same measure, in the same setting: in the case of RPS6KA3 (UniProt P51812) it was 0.016; in that of RHOXF2 (UniProt Q9BQY4), -0.028; in that of SCAMP2 (UniProt O15127), 0.061.
On to RAD50, A0A494C0Y7, for which the log2 fold change is 0.055.
Same read-out and setting: for RNF167 (UniProt Q9H6Y7) the value was -0.008; for SLC19A1 (UniProt P41440), 0.003; for SH2D1B (UniProt O14796), -0.025.
Take RHOA (UniProt P61586): the log2 fold change was -0.025.
Same read-out and setting: for RNPEP (UniProt Q9H4A4) the value was 0.034.
RAB3IL1 (UniProt E9PK89): the log2 fold change is 0.035.
Turning to RDH10 (UniProt Q8IZV5), the log2 fold change is -0.006.
Turning to RAF1 isoform 2 (UniProt P04049), the log2 fold change is 0.028.
As to RBBP6 (UniProt Q7Z6E9), the log2 fold change is 0.024.
ROCK1 (UniProt Q13464): the log2 fold change is -0.011.
Turning to RUFY1 (UniProt Q96T51), the log2 fold change is 0.033.
In the case of SCAMP2 (UniProt H3BUB6), the log2 fold change was -0.201.
Still for that read-out and setting: in the case of RAD51 (UniProt Q06609) it was -0.024.
As for SERINC1 (UniProt Q9NRX5), the log2 fold change was -0.023.
As to SCO2 (UniProt O43819), the log2 fold change was 0.039.
In the case of SELENOH (UniProt Q8IZQ5), the log2 fold change is 0.041.
For RPS25 (UniProt P62851), the log2 fold change is -0.03.
With RTF2 (UniProt Q9BY42), the log2 fold change is 0.005.
On the same count and under the same terms, for RAB5IF isoform 5 (UniProt Q9BUV8) the value was -0.031.
For the target SIK3 (UniProt H0Y4E8), the log2 fold change is -0.111.
Same read-out and setting: for RPAIN isoform 8 (UniProt Q86UA6) the value was -0.076.
With RUFY3 isoform 3 (UniProt Q7L099), the log2 fold change was 0.011.
Turning to RCOR3 isoform 3 (UniProt Q9P2K3), the log2 fold change was 0.038.

Compound in the next assay: CN(CCOC1=CC=C(C=C1)C[C@H]2C(=O)NC(=O)S2)C3=CC=CC=N3 (racemic) [rosiglitazone]
Described as above. Put shortly: as §1
With RARS2 (UniProt Q5T160), the log2 fold change is 0.019.
Regarding RRP36 (UniProt Q96EU6), the log2 fold change is -0.25.
RCOR1 (UniProt Q9UKL0): the log2 fold change was 0.077.
As to RBM48 isoform 2 (UniProt Q5RL73), the log2 fold change was 0.006.
For the target RPS18 (UniProt P62269), the log2 fold change is -0.11.
Take RPA3 (UniProt P35244): the log2 fold change was 0.003.
As to RPS6KA3 (UniProt P51812), the log2 fold change is 0.052.
On to RHOXF2 (UniProt Q9BQY4), for which the log2 fold change was -0.013.
As to SCAMP2 (UniProt O15127), the log2 fold change is -0.043.
With SAMD4B (UniProt Q5PRF9), the log2 fold change is -0.008.
Same read-out and setting: for RAD50, A0A494C0Y7 the value was -0.001; for RNF167 (UniProt Q9H6Y7), -0.019; for SLC19A1 (UniProt P41440), 0.019.
As for RHOA (UniProt P61586), the log2 fold change is -0.057.
As to RNPEP (UniProt Q9H4A4), the log2 fold change is 0.077.
Regarding RAB3IL1 (UniProt E9PK89), the log2 fold change was 0.017.
For RDH10 (UniProt Q8IZV5), the log2 fold change is 0.021.
For RAF1 isoform 2 (UniProt P04049), the log2 fold change is 0.042.
For the target RBBP6 (UniProt Q7Z6E9), the log2 fold change is 0.014.
On to ROCK1 (UniProt Q13464), for which the log2 fold change was 0.042.
RUFY1 (UniProt Q96T51): the log2 fold change was 0.036.
On to SCAMP2 (UniProt H3BUB6), for which the log2 fold change was -0.034.
The same measure, in the same setting: in the case of RAD51 (UniProt Q06609) it was -0.016; in that of SERINC1 (UniProt Q9NRX5), -0.051.
For the target SCO2 (UniProt O43819), the log2 fold change is 0.034.
Same read-out and setting: in the case of SELENOH (UniProt Q8IZQ5) it was -0.002; in that of RPS25 (UniProt P62851), -0.062; in that of RTF2 (UniProt Q9BY42), -0.055.
Take RAB5IF isoform 5 (UniProt Q9BUV8): the log2 fold change was 0.028.
RPAIN isoform 8 (UniProt Q86UA6): the log2 fold change is -0.021.
The same measure, in the same setting: for RCOR3 isoform 3 (UniProt Q9P2K3) the value was 0.037.
